Only some compounds are listed: those with a hit (about 5.9% of all), similar ones and a draw of the others.
PRMT1 inh – blocks human protein arginine methyltransferase 1. Q99873. recombinant PRMT1, activity-based probe fluorescence polarization. inhibition, % at 2.79 µM. 370,000 compounds, 1.3% hits. AID 652257;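 active = inhibition above about 21% made by adding two undisclosed values, limit read from the data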
ALR inh – blocks human ALR sulfhydryl oxidase activity; inhibition, % (test concentration not listed); AID 485317; P55789; purified ALR, DTT oxidation, H2O2 HRP-luminol luminescence; 290,000 compounds, 3.8% hits;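 active = mean replicate inhibition above about 79%, with every replicate also reaching it, limit read from the data; inconclusive = only one of the two criteria met; inactive = mean below limit and not every replicate reaching it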
Target sequence (P55789 whole entry, looked up): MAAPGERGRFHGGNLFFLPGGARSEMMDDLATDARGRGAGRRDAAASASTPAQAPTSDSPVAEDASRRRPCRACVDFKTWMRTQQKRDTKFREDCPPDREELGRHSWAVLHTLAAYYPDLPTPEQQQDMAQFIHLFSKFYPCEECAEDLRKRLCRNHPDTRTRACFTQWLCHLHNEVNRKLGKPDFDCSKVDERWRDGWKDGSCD
rCAG binder – r(CAG) repeat RNA binding. TO-PRO-1 dye displacement fluorescence. inhibition, % at 3 µM. 370,000 compounds, 1.3% hits. AID 651821;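 active = inhibition above the plate cutoff, the mean of all test compounds on that plate plus 3 SD, cut at about 35% in these data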;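 note: 0% = DMSO alone and 100% = 100 µM mitoxantrone as full dye displacement; higher means more dye released from RNA so lower well fluorescence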
Rtt109 Vps75 – C. albicans Rtt109 histone acetyltransferase inhibition; Q5AAJ8; purified Rtt109/Vps75, ThioGlo CoA-SH fluorescence, 4 h; inhibition, % at 34.9 µM; 330,000 compounds, 0.16% hits;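 active = inhibition of at least 50% in every replicate; inconclusive = best replicate reaches 50% inhibition but some replicates fall short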
Target sequence (Q5AAJ8 whole entry, looked up): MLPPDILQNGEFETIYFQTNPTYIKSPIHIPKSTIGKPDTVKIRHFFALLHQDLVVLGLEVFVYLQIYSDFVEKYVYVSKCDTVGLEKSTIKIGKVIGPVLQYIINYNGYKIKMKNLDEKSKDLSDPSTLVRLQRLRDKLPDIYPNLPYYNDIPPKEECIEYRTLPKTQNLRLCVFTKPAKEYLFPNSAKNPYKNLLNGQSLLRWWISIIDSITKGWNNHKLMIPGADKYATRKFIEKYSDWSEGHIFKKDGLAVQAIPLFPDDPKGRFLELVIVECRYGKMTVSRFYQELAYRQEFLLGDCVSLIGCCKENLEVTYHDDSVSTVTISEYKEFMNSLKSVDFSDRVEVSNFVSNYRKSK
LANA-H2B inh – blocks KSHV LANA binding to histone H2A/H2B. cell-free LANA-H2A/H2B peptide, fluorescence polarization. inhibition, % (no concentration beside the values). 320,000 compounds, 0.6% hits; in the data active = inhibition mostly above about 10%, no sharp cut-off; inactive = mostly below about 6.7%
ABHD5 PLIN5 PPI – blocks binding of human ABHD5 to perilipin-5 | inhibition, % at 4 µM | 360,000 compounds, 0.78% hits | Split G. princeps luciferase complementation, luminescence, 4 h | AID 602281;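 active = inhibition above the mean inhibition across every tested compound plus 3 SD, cut at about 22% in these data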;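 note: 0% = DMSO only wells and the 100% control is not disclosed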
The depositor's hits bear a star; i = inactive; ? = inconclusive; . = not tested or not shown.

SMILES	PRMT1 inh	ALR inh	rCAG binder	Rtt109 Vps75	LANA-H2B inh	ABHD5 PLIN5 PPI
C=CCN1[C@@H](C)[C@@H](c2ccccc2)Oc2c(Cl)cccc2S1(=O)=O	-4	.	4	.	.	.
N#CCSc1nc2cc(C(=O)N3CCC(C(N)=O)CC3)ccc2c2nc3ccccc3n12	.	98*	.	-3	-3	2
COc1cccc(NC(=O)CN2CCSc3ccccc32)c1	3	100*	0	1	2	-6
CC(=O)N1CCN(c2nnc(-c3ccccc3)c3ccccc23)CC1	-3	1	-2	-8	-3	-1
CN(Cc1ccccc1)S(=O)(=O)c1ccc2c(c1)n(C)c(=O)c(=O)n2C	-1	-4	-2	-11	-13	-9
COc1cc(NC(=O)[C@H]2O[C@@H](n3ccc(N)nc3=O)[C@H](O)[C@@H]2O)cc(OC)c1OC	4	.	-1	.	.	-2
Cc1noc(C)c1C(=O)N1CCC1(C)C(=O)NS(=O)(=O)c1cccc(OC(F)F)c1 (stereo not given)	-3	.	1	.	.	-2
CC(=O)c1cccc(NC(=O)Nc2cccs2)c1	2	96*	8	14	1	-11
O=S(=O)(O)c1cc(O)c2cc(Nc3ccccc3)ccc2c1	.	.	43*	-2	.	-9
Cc1cc(C)n2nc(C(=O)N3CCCC(Nc4ccc(F)c(F)c4)C3)cc2n1 (stereo not given)	-5	4	-6	-3	-1	5
CC(=O)Nc1sc(N/N=C\c2ccccc2)nc1-c1cccs1	6	13	13	1	-1	-8
Oc1ccc(/C=N/N(c2ccccc2)c2ccccc2)cc1O	18	99*	29	1	-1	-8
COC(=O)c1cccc(-n2c(C)cc(O)cc2=O)c1	-4	.	1	.	.	.
CN1C(=O)C(CC(=O)O)S/C1=N\N=C\c1ccc(O)cc1O (stereo not given)	1	85*	1	-12	-4	1
Cc1ccccc1-c1nc(CS(=O)(=O)CC(=O)NCc2ccc(F)cc2)c(C)o1	-3	-17	0	-4	-2	-3
CCCC[C@@H]1C(=O)N2N=Cc3cc(C)c(C)cc3[C@H]2N2N=Cc3cc(C)c(C)cc3[C@@H]12	5	.	9	.	.	.
CC[C@]12c3[nH]c4ccc(Cl)cc4c3CCN1C(=O)[C@@H](CC(=O)NCC13CC4CC(CC(C4)C1)C3)C[C@@H]2C(=O)N1CCN(C(=O)C2CC2)CC1	-3	.	3	-4	.	2
CC(C)CNC(=O)C1CSCCS(=O)(=O)N1Cc1ccccc1 (stereo not given)	4	.	-1	.	.	.
C=CCn1c(N)c(C(=O)NCc2cccnc2)sc1=S	7	98*	1	13	2	5
Nc1ccc2nc(CCc3ccccc3)[nH]c2c1	0	99*	2	7	1	5
Cc1cc(C)cc(N(CC(=O)NC2CCC(C)CC2)S(=O)(=O)c2ccc(Br)s2)c1 (stereo not given)	1	.	1	.	.	.
COc1cc(OC)c(C2Nc3ccccc3NC3=C2C(=O)CC(C)(C)C3)cc1OC (stereo not given)	3	87*	-3	0	2	6
CCOC(=O)[C@]12CCC=C1N(Cc1ccc(Cl)cc1Cl)C(=O)[C@H](CC(=O)N1CCSCC1)C2	5	.	5	.	.	4
Nc1nc(NCCO)nc(N2CCCCCC2)c1[N+](=O)[O-]	-2	2	4	.	-2	3
O=C(NC(Cc1cn(Cc2ccccc2)cn1)C(=O)O)OCC1c2ccccc2-c2ccccc21 (stereo not given)	.	.	.	.	.	1
SMILES	PRMT1 inh	ALR inh	rCAG binder	Rtt109 Vps75	LANA-H2B inh	ABHD5 PLIN5 PPI
COc1cc(/C=N/Nc2ccnc(=O)[nH]2)ccc1O	6	98*	0	-6	3	0
O=c1ccc2ccc(OCc3ccccc3)cc2o1	-6	-4	-1	-4	-1	-5
Cc1ccc(-c2ccccc2NC(=O)CS(=O)CC(=O)Nc2ccc(C)c(Cl)c2)o1 (stereo not given)	52*	99*	-1	-24	-2	-14
Cn1cc(C(c2ccccc2OCC(=O)O)c2cn(C)c3ccccc23)c2ccccc21	-1	99*	12	-3	0	2
CC1(C)C2(C#N)C(N)=NC3(OCCO3)C12C#N (stereo not given)	-2	100*	0	5	-1	2
CCCC(=O)Nc1sc(Cc2ccccc2)c(C)c1C(N)=O	23*	.	3	1	0	-10
CCOC(=O)Nc1ccc2c(c1)N(C(=O)CCN(CC)CC)c1ccccc1CC2	2	3	-6	1	3	0
O=C(CSc1ccccc1F)Nc1ccc(N2CCOCC2)cc1	4	41	2	11	18*	-6
O=c1cc(-c2ccc(O)c(O)c2)oc2cc(O[C@@H]3O[C@H](CO)[C@@H](O)[C@H](O)[C@H]3O)cc(O)c12	.	99*	.	19	8	1
CNc1nnc(C(F)(F)F)s1	-9	-5	0	6	16*	-5
CS/C(=C\[N+](=O)[O-])Nc1ccccc1	6	80*	2	1	2	6
O=C(O)CC/C(=C\c1ccccc1[N+](=O)[O-])c1nc2ccccc2s1	2	97*	19	3	-1	-2
COc1ccccc1NC(=O)CSc1nn2c(=O)c(C)nnc2s1	-5	99*	-1	-8	-3	-2
COc1cc(/C=N/N2CCCCC2)cc([N+](=O)[O-])c1O	-2	98*	4	-7	7	1
C[C@H]1[C@@H]2C[C@@]3(O[C@H](c4ccc(C(F)(F)F)cc4)N=C3C[C@@H]1c1ccccc1)N(Cc1ccncc1)C2=O	-3	.	1	.	.	.
CCCCNC(=O)c1nc(C2CCN(S(=O)(=O)c3ccc(Cl)cc3)CC2)oc1-c1ccccc1	1	.	4	.	.	-8
NS(=O)(=O)c1ccc(O)c(NC(=O)c2ccc([N+](=O)[O-])o2)c1	22*	-20	0	0	-1	0
COc1cc(-c2nc3ccccn3c2/N=C/c2ccc(F)cc2)ccc1O	-5	95*	-2	-21	-1	1
O=C(c1csc(Nc2ccccc2Cl)n1)N1CCCC1	-1	84*	-3	-2	-1	-4
COC(=O)[C@H](Cc1ccccc1)NC(=O)[C@H]1O[C@@H](n2cnc3c(=O)[nH]c(N)nc32)[C@H](O)[C@@H]1O	2	.	2	.	.	.
CC(=O)N1CCN(c2ccc(N3CCN(Cc4ccccc4)[C@@H](C)C3)c(C)c2)[C@@H](C)C1	1	.	3	.	.	.
CN(CC(=O)Nc1cccc(F)c1)C(=O)c1cn(-c2ccccc2)nc1-c1ccc(Cl)cc1	4	-9	11	5	156*	4
N#C/C(=C\c1ccc(O)c(O)c1)C(=O)N1CCc2ccccc21	8	99*	26	1	0	8
COc1ccc(Cn2ccc3ccc(-c4ccc5ccn(C(=O)c6ccccc6OC)c5c4)cc32)cc1	-2	.	15	.	.	.
COc1cc(/C(C)=N/N2CCN(Cc3ccc(C)cc3)CC2)ccc1O	5	89*	-2	-9	-1	-9
CC(NCc1ccc(N(C)C)cc1)C1CC2CCC1C2 (stereo not given)	2	98*	8	.	1	3

Source: PubChem BioAssay
